Most compounds without a hit are left out; they make up all but 11% or so of the library.
HPGD inh: inhibitors of human 15-hydroxyprostaglandin dehydrogenase (HPGD) | purified HPGD, NADH fluorescence kinetic, PGE2 substrate | P15428 | Potency, µM, without a hit: top-dose activity change, negative = inhibition, most hits filed as inhibitors | 150,000 tested, 4.3% active; active = well fitted inhibition curve with a large enough effect, not every such curve was filed as active; inconclusive = small, poorly fitted or top-dose-only effect, or another doubt; inactive = no such curve, though single readings can be large or run the other way; note: potency is the fitted concentration of half-maximal effect; % is set by controls: 0 for no effect and ±100 for the full control effect
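20 nM HPGD preincubated 15 min at room temperature with compound in 50 mM Tris-HCl pH 8, 0.01% Tween 20. Started with 1 mM NAD+ and 30 uM prostaglandin E2; NADH fluorescence (360/450 nm) read 5 times over 30-s intervals, last minus first.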
HTT cytoprotect: cytoprotection in Huntington HTT-Q103 PC12 cell model | PC12 HTT-Q103 induced, cytoprotection, ATP luminescence, 40 h | Potency, µM (doses to about 56.4 µM), inactives show cytoprotection (ATP increase), hits mostly activators | 230,000 tested, 0.14% active | AID 1471; note: potency is the fitted concentration of half-maximal effect; % of control where 0% means no effect; nearly all actives have a fitted effect of over 45% in size
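Compounds added alongside 100 nM tebufenozide, which induces toxic Q103 huntingtin exon 1-GFP in stable PC12 cells; surviving cells quantified by luminescent ATP measurement. Medium: phenol red-free DMEM, 5% equine and 5% calf serum.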
CBFb-RUNX1 inh: inhibitors of human CBF-beta and RUNX1 interaction; AID 1477; AlphaScreen CBFb-His/RUNX1-biotin binding, biochemical; Potency, µM (highest dose often 59.8 µM), for the others: at the top dose activity, negative = inhibition, usual class: inhibitors; Q01196+Q13951; 230,000 tested, under 10 active; note: % of control where 0% means no effect
Target sequence (Q01196 whole entry, looked up): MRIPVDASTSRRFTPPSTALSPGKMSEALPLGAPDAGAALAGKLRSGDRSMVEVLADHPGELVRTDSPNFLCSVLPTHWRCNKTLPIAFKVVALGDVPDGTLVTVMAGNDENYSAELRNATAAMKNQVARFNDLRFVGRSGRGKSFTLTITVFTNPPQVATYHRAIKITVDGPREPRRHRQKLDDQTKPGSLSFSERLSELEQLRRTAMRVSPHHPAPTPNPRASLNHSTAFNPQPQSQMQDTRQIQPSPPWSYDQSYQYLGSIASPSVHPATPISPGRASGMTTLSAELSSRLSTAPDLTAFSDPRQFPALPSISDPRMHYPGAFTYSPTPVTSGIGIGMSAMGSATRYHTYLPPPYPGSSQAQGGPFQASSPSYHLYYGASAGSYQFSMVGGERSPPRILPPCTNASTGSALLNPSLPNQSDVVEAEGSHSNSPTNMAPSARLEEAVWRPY
Target sequence (Q13951 whole entry, looked up): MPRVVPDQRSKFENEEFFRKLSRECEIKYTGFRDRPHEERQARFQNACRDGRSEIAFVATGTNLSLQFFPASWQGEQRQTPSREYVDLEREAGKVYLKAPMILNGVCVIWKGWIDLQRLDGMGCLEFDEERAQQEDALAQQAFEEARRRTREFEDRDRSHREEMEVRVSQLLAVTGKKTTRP
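CBF-beta (His) and RUNX1 (biotin), 30 nM each; 20 min preassociation; + compound, 15 min; + beads 50 ng each (Ni, streptavidin), 90 min; RT; AlphaScreen read.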
HttQ103 aggreg: mutant huntingtin aggregation inhibition; PC12 HttQ103-GFP aggregates, Acumen cytometry, 40 h; Potency, µM (series often up to 46.1 µM), inactives show at the top dose activity change, negative = inhibition, most hits filed as inhibitors; 220,000 tested, 1.1% active; note: potency is the fitted concentration of half-maximal effect; % is set by controls: 0 for no effect and ±100 for the full control effect; nearly all actives have a fitted effect of over 60% in size
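Multiplexed with ATP-based cell death, this channel scores GFP aggregates in PC12 cells expressing inducible HTTex1-Q103-GFP. Induction used 100 nM tebufenozide; compounds were tested in concentration series.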
PNC inhibitor: perinucleolar compartment assembly inhibition | PC3M PTB-GFP, PNC prevalence imaging, 16 h; hits give low values | activity change (PNC), negative = inhibition, % at 10 µM | 140,000 tested, 3.1% active;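 active = readout at or below -70, meaning at least 70% loss of cells showing the perinucleolar compartment, a nuclear body marking cancer cells; inconclusive = readout between -30 and a set limit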;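 note: plate controls were DMSO wells for no effect and camptothecin positive control wells for full effect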
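Compounds are pinned in duplicate onto adhered PC3M cells stably expressing GFP-tagged PTB and incubated 16 h at 37 C. Cells are then fixed, nuclei stained with Hoechst, and PNC-positive cells counted.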
ALDH1A1 inh: ALDH1A1 (human) enzyme inhibition; Purified ALDH1A1, NADH fluorescence, propionaldehyde substrate; Potency, µM (top dose mostly 75.3 µM), inactives show at the highest dose activity, negative = inhibition, hits mostly inhibitors; 220,000 tested, 7.3% active; active = well fitted inhibition curve with a large enough effect, not every such curve was filed as active; inconclusive = small, poorly fitted or top-dose-only effect, or another doubt; inactive = no such curve, though single readings can be large or run the other way;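 note: potency is the fitted concentration of half-maximal effect; plate controls were no enzyme wells and a reference inhibitor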
The depositor's hits bear a star; u = inconclusive; x = no result shown; [ ] = another dose, or the depositor's remark. Unless noted, calls come from the whole dose curve; as a rule, active = well fitted curve in the direction sought with a large enough effect; inconclusive = small, poorly fitted or top-dose-only effect, or another doubt; inactive = no such curve, though single readings can be large; an effect the other way counts as inactive or inconclusive.

SMILES	HPGD inh	HTT cytoprotect	CBFb-RUNX1 inh	HttQ103 aggreg	PNC inhibitor	ALDH1A1 inh
CCOC(=O)c1sc(N)c(C(=O)OCC)c1C	x	-7%[10 µM]	6%	-28%[9.22 µM]	x	x
O=C(COC(=O)Cc1c(F)cccc1Cl)NCCC1=CCCCC1	-12%	9%[10 µM]	15%	-5%	-22	u
Cc1cc(=O)c2cccc(Br)c2[nH]1	-14%	24%[10 µM]	0%	8%	-100*	10%
O=C(NCc1cccnc1)[C@@H]1[C@@H](C(=O)O)[C@H]2CC[C@@H]1O2	-3%	-2%[10 µM]	x	x	x	0%[13.5 µM]
O=C(Nc1cccc(Cl)c1)c1cccc(Oc2ccc([N+](=O)[O-])cc2Cl)c1	-4%	10%[10 µM]	-13%	26%	-4	10µM*
Cc1ccc(C(=O)N/C(=C/c2ccco2)C(=O)NCC2CCCO2)cc1 (configuration not stated)	-19%	9%[10 µM]	4%	-14%	u	u
CCCCNC(=S)Nc1cccc2cnccc12	x	20%[10 µM]	-1%	u	31	u
O=C(CSc1ccc2c(c1)OCCO2)Nc1ccc(Br)cc1	x	-34%	0%	10%	u	7.1µM*
Fc1ccc(NC(=S)Nc2cccnc2)cc1	x	-14%	-1%	7%	x	-4%
Cc1ccc(S(=O)(=O)NCc2ccc(C(=O)N3CCN(Cc4ccccc4)CC3)cc2)cc1	-2%	-8%	0%	-4%[1.84 µM]	-21	11µM*
CC1=C(CC(=O)c2ccc(Cl)cc2)C(=O)c2ccccc2C1=O	-26%	-152%	1%	3.5µM*	-19	2.5µM*
COc1cccc([C@@H]2Oc3ccc(Br)cc3C(=O)[C@H]2OC(=O)Nc2ccc(OC(F)F)cc2)c1	-17%	x	-4%	x	x	10%
CO/N=C(/C(=O)N[C@@H]1C(=O)N2C(C(=O)O)=CCS[C@H]12)c1csc(N)n1	x	-9%	x	-5%	x	x
CC(C)CC(OC(=O)c1nsc(Cl)c1Cl)C(=O)NCc1cccs1 (configuration not stated)	5µM*	7%[1.9 µM]	10%	-11%	13	u
Cc1ccc(S(=O)(=O)N2CCN(C(=O)N3CCOCC3)C2C(C)C)cc1 (configuration not stated)	-1%	-22%	0%	1%	-25	-2%
Cc1cc(C(=O)Nc2ccccc2C(F)(F)F)no1	-9%	-2%	2%	u	24	10%
CN(Cc1ccco1)c1cc(-c2ccoc2)ncn1	x	7%	x	x	x	25µM*
CSC1=NC(C)(C)C=C(/C=C/c2ccc(Cl)cc2Cl)N1	x	-1%[10 µM]	11%	-26%	x	-13%
CC(=O)N/C(=C/c1ccc(OS(=O)(=O)c2ccc(C)cc2)cc1)C(=O)NCCO	-22%	23%[0.074 µM]	-22%	-4%	-3	-9%
Cc1ccccc1OCC(=O)Nc1cccc(N(C)S(C)(=O)=O)c1	-11%	13%[10 µM]	14%	-10%	7	6%
CCOC(=O)C1=C(c2ccccc2)NC(SCC(=O)Nc2ccccc2C)=C(C#N)C1c1ccco1 (configuration not stated)	u	-36%[1.9 µM]	-17%	u	u	14µM*
NC(=O)CS(=O)(=O)c1nc2ccccc2n1Cc1ccccc1F	-4%	25µM*	6%	16%	30	-4%
CCC(C)OC(=O)c1[nH]c2c(c1C)C(=O)CC(c1ccc(N(C)C)cc1)C2 (configuration not stated)	-13%	-10%	-2%	u	-23	3.5µM*
C=CCn1c(Cc2nc3ccc(Cl)cc3[nH]2)n[nH]c1=S	u	-14%[0.074 µM]	-8%	8%	u	10µM*
COc1ccccc1N1Cc2ccccc2C1	u	-57%	u	-19%	u	8.9µM*
SMILES	HPGD inh	HTT cytoprotect	CBFb-RUNX1 inh	HttQ103 aggreg	PNC inhibitor	ALDH1A1 inh
CCn1nc(C(=O)NNC(=O)COc2ccccc2C)c2ccccc2c1=O	-6%	x	6%	16%	-113*	7%
Cc1cc(C)c2cc(C)c(SCC(=O)NCc3ccco3)nc2c1	x	-1%[10 µM]	5%	-4%[9.22 µM]	x	14µM*
N#Cc1ccc(CSc2nc(-c3cccs3)c3c(c2C(=O)O)CCCC3)cc1	18µM*	x	x	x	x	u
O=C(CSc1cn(CCNC(=O)c2cccs2)c2ccccc12)NC1CCCC1	20µM*	12%[10 µM]	8%	6%	-16	u
Cc1ccc(Cl)cc1N1CCN(C(=O)Cn2ccc3ccccc3c2=O)CC1	x	-5%	1%	4%	23	20µM*
Cc1cc(N2CCN(C3CCCC3)CC2)n2nc(C)c(-c3ccccc3)c2n1	x	-18%[0.074 µM]	x	x	x	x
C=C1c2cccc(O)c2C(O)=C2C(=O)[C@@]3(O)C(O)=C(C(N)=O)C(=O)[C@@H](N(C)C)[C@@H]3[C@@H](O)[C@H]12	10µM*	5%[40.3 µM]	x	14%[20.6 µM]	x	6%[20.9 µM]
FC(F)(F)c1cccc(-c2nn[nH]n2)c1	x	-25%	11%	22%	x	6%
C=CCSc1nc2c(c(=O)[nH]c(=O)n2C)n1C(C)C	18µM*	-19%[10 µM]	12%	7%	-8	3.2µM*
Cc1nc(-c2cccc(S(=O)(=O)N3CC(C)OC(C)C3)c2)cs1 (configuration not stated)	-7%	-26%[0.074 µM]	4%	-25%	44	3%
CCC(=O)N(CCC(Cc1ccccc1)c1ccc2c(c1)OCO2)Cc1ccccc1F (configuration not stated)	-10%	-56%	5%	u	34	u
COc1cccc2sc(Nc3nnc(-c4ccccc4Cl)o3)nc12	-20%	-30%[10 µM]	-29%	-32%	u	u
O=[N+]([O-])c1cnc(N2CCCCC2)c([N+](=O)[O-])c1	-24%	-18%[10 µM]	14%	u	u	18µM*
O=C(O)CCc1c2ccc(=O)c(O)c-2oc2c(O)c(O)ccc12	2.8µM*	-8%[10 µM]	x	x	x	u
O=C(N/N=C/c1cccc([N+](=O)[O-])c1)c1ccc2nc[nH]c2c1	-23%	16%[10 µM]	0%	-15%	u	11µM*
O=C(O)C1C2C=CC(O2)C1C(=O)NCc1ccc2c(c1)OCO2 (configuration not stated)	1%	-19%[0.074 µM]	0%	9%	-21	-2%
O=C(CCSc1ccccc1)NCCSCc1ccccc1	14µM*	2%[10 µM]	-7%	26%	-27	u
Cc1ccc(SCCC(=O)NCCSCc2ccco2)cc1	x	-32%	6%	26%	x	u
CCC(=O)OCC(=O)[C@@]1(OC(=O)CC)[C@H](C)C[C@@H]2[C@@H]3[C@H]([C@@H](O)C[C@@]21C)[C@]1(C)C=CC(=O)C=C1C[C@@H]3Cl	-1%	-57%[17.1 µM]	-9%[21.7 µM]	14%[20.6 µM]	x	0%[20.9 µM]
Cn1c(-c2sc3ccccc3c2Cl)n[nH]c1=S	20µM*	-8%	3%	-13%	17	u
O=C(COC(=O)/C=C/c1cccs1)Nc1ccc2ccccc2c1	-24%	6%[10 µM]	-5%	15%	u	-3%
CC1CCN(S(=O)(=O)c2ccc(C(=O)NCc3ccc4c(c3)OCO4)cc2)CC1	-7%	-3%	1%	-3%	u	-4%
Cc1cc(Cl)ccc1Oc1ncnc2oc(-c3ccccc3)cc12	u	-14%	-5%	-13%	-94*	u
O=C(CNC1CCCC1)Nc1ccc(N2CCCCCC2)cc1	x	7%[10 µM]	-29%	-9%	x	20µM*

Compound activity from PubChem BioAssay.
